This is a sample that favours compounds with a hit; in the whole collection about 10% have one here.
GPT2 inh – GPT2 alanine aminotransferase inhibition; hit rate 0.25% among 100,000; Recombinant GPT2, coupled pyruvate oxidase/HRP Amplex Red fluorescence; AID 1671188; Q8TD30; Potency, µM (top dose mostly 57.7 µM), without a hit: at the highest dose activity change, negative = inhibition, actives largely listed as inhibitors; further: nearly all actives have a fitted effect of over 60% in size
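Inhibition is scored from Amplex Red fluorescence generated when pyruvate oxidase and HRP act on pyruvate released by GPT2. Reactions contain 10ng/uL enzyme, 250uM a-KG and 2mM L-alanine and run 30 min at room temperature.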
hNpr1 antagonist – blocks ANP-stimulated signaling of human Npr1 receptor | Potency, µM (highest dose often 46.3 µM), for inactives: at the top dose activity change, negative = inhibition, most hits filed as inhibitors | HEK293 hNpr1 GloSensor cGMP, ANP-stimulated luminescence | hit rate 1.6% among 76,000; calls by dose curve; further: nearly all actives have a fitted effect of over 60% in size
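HEK293 cells stably expressing human Npr1 and cGMP GloSensor pGS-40F, loaded 2 h with 2% GloSensor reagent, given compound 30 min at room temperature. Luminescence read before and 20 min after 0.1 nM hNppA.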
HEK cytotox – HEK 293 cell cytotoxicity; HEK 293 viability, ATP luminescence (CellTiter-Glo), 48-72 h; Potency, µM (doses to about 115 µM), inactives show at the top dose activity change, negative = cytotoxicity, most hits filed as inhibitors; hit rate 6.6% among 94,000; AID 1345083; further: nearly all actives have a fitted effect of over 60% in size
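qHTS cytotoxicity; HEK 293, 250 cells/well; compound pinned; 48 or 72 hr, 37 degree Celsius, 5% CO2, 95% humidity; CellTiter-Glo, 10 min RT; luminescence (ATP).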
Luciferase inh – blocks purified firefly luciferase enzyme activity; purified P. pyralis luciferase, luminescence, biochemical; P08659; hit rate 2.5% among 76,000; Potency, µM (titrated, usually from 115 µM), most hits filed as inhibitors; AID 1347043; further: nearly all actives have a fitted effect of over 65% in size
Target sequence (P08659 whole entry, looked up): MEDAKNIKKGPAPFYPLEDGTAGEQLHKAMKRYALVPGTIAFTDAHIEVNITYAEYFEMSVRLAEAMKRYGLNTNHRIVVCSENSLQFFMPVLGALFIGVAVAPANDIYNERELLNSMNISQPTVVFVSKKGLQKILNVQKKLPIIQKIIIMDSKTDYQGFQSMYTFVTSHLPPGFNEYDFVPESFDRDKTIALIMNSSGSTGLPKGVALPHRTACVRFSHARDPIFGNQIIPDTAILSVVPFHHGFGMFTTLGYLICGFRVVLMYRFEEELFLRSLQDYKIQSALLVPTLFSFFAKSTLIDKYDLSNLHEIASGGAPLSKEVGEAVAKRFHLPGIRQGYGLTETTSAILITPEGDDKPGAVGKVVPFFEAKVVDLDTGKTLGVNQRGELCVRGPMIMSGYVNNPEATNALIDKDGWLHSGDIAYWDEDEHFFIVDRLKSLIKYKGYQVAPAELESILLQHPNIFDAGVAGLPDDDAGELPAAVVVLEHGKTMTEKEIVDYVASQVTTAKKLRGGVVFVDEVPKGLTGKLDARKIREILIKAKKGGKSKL
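Luminescence read by CCD imager after adding enzyme (10nM final) to wells holding compound, titrated in qHTS. Substrates 10uM each D-luciferin and ATP; buffer 50mM Tris acetate pH 7.5, 10mM Mg acetate, Tween-20, BSA.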
NIH3T3 tox – cytotoxic compounds in NIH 3T3 cells. NIH 3T3 viability, CellTiter-Glo ATP luminescence, 48-72 h. hit rate 4.3% among 94,000. AID 1345082. Potency, µM (series often up to 96.7 µM), without a hit: top-dose activity change, negative = cytotoxicity, hits mostly inhibitors; further: nearly all actives have a fitted effect of over 55% in size
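Cells were seeded at 400 per well, treated with pin-transferred compound, and kept 48 or 72 hr at 37 °C before CellTiter-Glo addition and luminescence imaging of cellular ATP.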
* = called active by the depositor; i = inactive; ? = inconclusive; · = not tested or not shown; [ ] = dose if it differs, or a comment. Unless noted, the call rests on the fitted dose curve; in most records, active means well fitted curve in the direction sought with a large enough effect; inconclusive means small, poorly fitted or top-dose-only effect, or another doubt; inactive means no such curve, though single readings can be large; an effect the other way counts as inactive or inconclusive. On the % scale 0 is the no-effect control and ±100 the full control effect; potency means the concentration at half of the fitted maximal effect.

SMILES	GPT2 inh	hNpr1 antagonist	HEK cytotox	Luciferase inh	NIH3T3 tox
CN1CC(=O)N(C2CCNCC2)Cc2c1ncnc2N1CCc2ccccc2C1	i	·	2%	·	-13%
C#CCNC(=O)c1ccc2nnc(-c3ccc(Cl)cc3)n2c1	-2%[88.5 µM]	·	-18%[172 µM]	·	?
CC(C)N[C@H]1C[C@@H](Cc2cc(-c3ccccc3)on2)C1(C)C	-3%[88.5 µM]	4%[70.6 µM]	63µM*	?	63µM*
CN(C)c1cccc(C(=O)N2CCCN(c3cc(-c4ccc(F)cc4)[nH]n3)CC2)c1	2%	-21%	?	22µM*	3%
COc1cccc(CN2Cc3nc(-c4cnn(C)c4)ccc3OCC2=O)c1	2%[88.5 µM]	1%[70.6 µM]	-16%[172 µM]	i	?
Cc1nc(CCC(=O)NCc2cc(Cl)cc3c(C)c(-c4ccccc4)[nH]c23)n[nH]1	0%	-1%	?	32µM*	?
Cc1ccc(C(=O)N2c3ccccc3CC2c2nc(C3CC3)no2)cn1 (stereo not given)	4%	·	-11%	·	-30%
Cc1c(CN2CCCC(CNC(=O)c3cccc4ccccc34)C2)[nH]c2ccccc12 (stereo not given)	i	-3%	18µM*	i	20µM*
COc1ccc([C@H]2C[C@@H](O)[C@@H](O)[C@@H]2NC(=O)c2cc3ccccc3s2)cc1	1%[88.5 µM]	?	79µM*	i	?
O=C1NC(=NC2CCCC2)C2(CCN(CC3CCCCC3)C2)N1c1cc(F)cc(F)c1 (stereo not given)	i	·	35µM*	·	?
O=C(C[C@@H]1CCNC[C@@H]1Cc1cc(-c2ccccc2)on1)N1CCC(Cc2ccccc2)CC1	2%	7%	?	i	28µM*
CC(=O)N1CCC(N2CC[C@@H](CO)N(C)c3ncccc3C2)CC1	4%[88.5 µM]	6%[70.6 µM]	?	i	45µM*
CCOc1ccccc1CN1CCN(c2ncnc3[nH]ccc23)CC1CCO (stereo not given)	i[11.5 µM]	4%	?	i	?
O=[N+]([O-])c1ccccc1CN1C[C@H](O)C[C@H]1c1nc(Cc2ccc(F)cc2Cl)no1	i	1%[70.6 µM]	112µM*	?	?
O=C(C1CCCN(Cc2cccc(-c3ccc(F)cc3F)c2)C1)N1CCN(c2ncccn2)CC1 (stereo not given)	i	·	40µM*	·	?
Cn1ccc2c(C(=O)NCC3CCC(=O)N3)nc(-c3ccccc3C#N)cc21 (stereo not given)	-5%[88.5 µM]	-1%[70.6 µM]	?	i	25µM*
Cc1nc(-c2ccc(Cl)cc2)n(Cc2ccccc2)c(=O)c1CCO	i	-2%	45µM*	i	?
CC(C)CCN1CC[C@@H]2OCC(=O)N(Cc3c[nH]c4ccccc34)[C@H]2CC1	1%[88.5 µM]	-16%[70.6 µM]	100µM*	i	?
COc1ccc(-c2cn3cc(C(=O)NCCc4ccccc4F)nc3s2)cc1	-2%	·	-14%	·	-22%
O=C(NCc1ccccc1Cl)C1CCc2nnc(CN[S+](=O)([O-])c3ccccc3Cl)n21 (stereo not given)	1%	·	i	·	-14%
O=C(c1ccc2cc[nH]c2c1)N1CCCN(c2cc(-c3ccc(F)cc3)[nH]n2)CC1	?	?	40µM*	i	?
O=C(Nc1ccccc1)c1cnc(-c2ccc(F)cc2)nc1-c1ccncc1	i	-22%	15%	i	?
CCOc1ccc(CC(=O)Nc2cccn3nc(C)nc23)cc1	1%	5%	i	i	-3%
O=C(NCc1ccccc1)C1=NO[C@@H]2CN(Cc3ccc(O)c(Cl)c3)C[C@H]12	i	-13%[70.6 µM]	71µM*	i	?
CCCN(CC1CC1)C(=O)c1coc(COc2ccc3sc(C)nc3c2)n1	-18%	?	40µM*	i	?
SMILES	GPT2 inh	hNpr1 antagonist	HEK cytotox	Luciferase inh	NIH3T3 tox
CCN1C(=O)C2CC3(CCN(Cc4ccc(F)c(F)c4)CC3)CN2C1=O (stereo not given)	2%	-11%	32µM*	i	?
CCC(c1cccnc1)N(C)C(=O)c1cc(COc2ccccc2)[nH]n1 (stereo not given)	-8%	-1%	79µM*	i	-15%
Cn1cccc1CN1CCC2(CC1)Cc1ccccc1NC2=O	i	14%[70.6 µM]	-6%[172 µM]	i	-14%[138 µM]
O=C(NCC(F)(F)F)c1cc(C2CC2)nc2c1c(C1CCCN1)nn2-c1ccccc1 (stereo not given)	i	·	?	·	22µM*
CN(C)c1cc(=O)c2ccnc(-c3ccc(O)c(F)c3)c2o1	i	-2%[70.6 µM]	0%[172 µM]	i	32µM*
O=C(O)Cn1nc2c(cc1=O)CCCC2	2%	1%	-4%	i	i
COCC1CN(C2CCC2)CC12CCN(C(=O)c1ccc(OC)cc1OC)CC2 (stereo not given)	i	·	?	·	-25%
Cc1ccc(C(=O)N2CCC(Cc3nc(-c4cnccn4)no3)CC2)cc1	i	-14%	?	i	?
O=C1NCCCCCN(C(=O)CC2CCCCC2)[C@@H]2C[C@@H](C(=O)N3CCc4ccccc4C3)C[C@H]12	5%	-18%	?	i	?
COc1cccc(C(=O)NC2CCCN(c3cc(-c4ccc(F)cc4)[nH]n3)C2)c1 (stereo not given)	?	-17%	?	?	45µM*
Cn1ncc2c(C(=O)NCc3ccc(F)c(F)c3)cc(-c3ccsc3)nc21	i	·	?	·	?
O=C(C1CN(C2CCCC2)C(=O)N1)N1CCC(c2ccccc2)CC1 (stereo not given)	i	·	-18%	·	-22%
NC(=O)c1cccc(CN2CCC3(CC2)CC(c2ccccc2)=NO3)c1	4%	·	?	·	-29%
O=C(C1CCN(c2nccc(Nc3ccccc3Cl)n2)CC1)N1CCN(Cc2ccccc2)CC1	i	·	?	·	32µM*
O=C(CN1CCOCC1)N1CCC(N2C(=O)C3(CCCC3)C2c2ccccc2)CC1 (stereo not given)	i	7%	-29%	i	-14%
O=C(NC1CC1)c1cc(-c2cccc(C(F)(F)F)c2)c2cccn2n1	i	·	35µM*	·	?
CC(=O)N1CCN(C(=O)c2cccc(-c3ccccn3)c2)CC1	i	·	-24%[172 µM]	·	-7%[138 µM]
COc1ccccc1-c1ccnc(-c2nnc(C)n2Cc2ccccc2)c1	2%[88.5 µM]	-1%[70.6 µM]	71µM*	?	?
O=C(C1CCCN1[S+](=O)([O-])c1cccc(C(F)(F)F)c1)N1CCC(c2ccccc2)CC1 (stereo not given)	-3%	·	25µM*	·	35µM*
O=S(=O)(c1cccc2ccccc12)N1CCCC(CO)(Cc2cccc(Cl)c2)C1 (stereo not given)	-4%	3%	?	i	45µM*
CC(=O)NCc1nnc2n1C(C(=O)NCc1ccccn1)CC2 (stereo not given)	2%[88.5 µM]	·	-18%[172 µM]	·	-23%[138 µM]
CN1C[C@H](NCc2cccc(Cl)c2)CCC[C@@H](C(=O)NCc2cc(F)cc(F)c2)CC1=O	i	5%	45µM*	i	?
